The record followed here is PubChem BioAssay (Tox21).

Records with an inconclusive call do not appear. A call without a number means that no potency is given here. The source holds several records for some structures; these can differ, active in one and inactive in another. Active and inactive are the calls of the source. Calls come from the whole dose curve; as a rule, active = well fitted cell-killing curve with a large enough effect in the repeat runs; inconclusive = weak or mixed curves, or effect the other way; inactive = flat fitted curve, though single readings scatter.
Potency is the fitted concentration of half-maximal effect.

The nature of the assay: Human pregnane X receptor (PXR) small molecule agonists, qHTS cell viability counter screen (AID 1346977). Note: nearly all actives have a fitted effect of over 50% in size. To be noted: PXR-Luc HepG2 viability, CellTiter-Fluor, 24 h; series mostly up to 92.4 µM; activity change, negative = cytotoxicity: at the top concentration. From the text: U.S. Tox21 Program National Center for Advancing Translational Sciences [NCATS] NIH Chemical Genomics Center [NCGC] U.S. Environmental Protection Agency [EPA] National Institutes of Environmental Health Sciences [NIEHS] National Toxicology Program [NTP] U.S. Food and Drug Administration [FDA] Tox21 Assay Overview: The human pregnane X receptor (hPXR) regulates the expression of several drug metabolizing enzymes and induction of these proteins is a major mechanism for developing drug resistance in cancer. One such key enzyme catalyzing the drug metabolism is cytochrome P450 3A4 (CYP3A4). Changes in CYP3A4 expression affect drug metabolism, thereby reducing the therapeutic efficacy and altering toxicological response to a drug and which finally causes adverse drug interaction. To screen Tox21 libraries for compounds that activate hPXR-mediated CYP3A4 gene expression, PXR-Luc HepG2 cells were used. Also cytotoxicity of the compounds was tested in parallel by measuring the cell viability using CellTiter-Fluor assay system in the same wells.
Tox21 Assay Protocol Summary: PXR-Luc HepG2 cells were dispensed at 2,000 per well in 5uL of assay medium containing 5% charcoal-stripped FBS into white solid bottom 1536-well plates (Corning Life Sciences, Corning, NY) using a Multidrop Combi (Thermo Scientific, Waltham, MA) dispenser. The assay plates were incubated at 37 C and 5% CO2 for 5hr, and then 23nL of compounds dissolved in DMSO and positive control were transferred using a Pintool station (Wako, San Diego, CA). The assay plates were incubated at 37C and 5% CO2 for 24hr. For cytotoxicity read, after 23hr incubation at 37C, 1uL CellTiter-Fluor reagent (Promega Corporation, Madison, WI) was added to each well of the assay plates using Flying Reagent Dispenser (FRD, Aurora Discovery, San Diego, CA). After 1hr incubation at 37C and 5% CO2, the fluorescence signal was quantified using a ViewLux plate reader (PerkinElmer, Shelton, CT).
With `CCN(CC)CCNC(=O)c1ccc(N)cc1`, the Potency result was “inactive”. In the case of `CC(=O)C(C)C`, the Potency result is “inactive”. The same measure, in the same setting: the result for `C[n+]1ccn(CCO)c1` reads “inactive”; that for `CC(=O)OC/C=C(\C)CCC=C(C)C`, “inactive”. Same read-out and setting: the result for `COc1c2ccoc2cc2oc(=O)ccc12` reads “inactive”. For `O=c1c(O)c(-c2ccc(O)c(O)c2)oc2cc(O)cc(O)c12`, the “activity change, negative = cytotoxicity” value was -26.5% [at 42.5 µM] (inactive). Regarding `CC(=O)c1nccs1`, the Potency result is “inactive”.

Turning to `O=Cc1ccc(CO)o1`, the Potency entry is “inactive”. The same measure, in the same setting: the result for `Oc1ccc(Cc2ccccc2O)cc1` reads “inactive”; that for `CC(=O)OCc1ccc2c(c1)OCO2`, “inactive”. In the case of `N#CCC(=O)O`, the Potency result was “inactive”.

As to `COc1ccc2cc3[n+](cc2c1OC)CCc1cc2c(cc1-3)OCO2`, the “activity change, negative = cytotoxicity” value was -19.9% [at 42.5 µM] (inactive).

On to `CC(COCC(C)OC(=O)c1ccccc1)OC(=O)c1ccccc1` (stereo not given), for which the Potency result was “inactive”. Regarding `O=[N+]([O-])c1ccccc1C(F)(F)F`, the Potency result was “inactive”. On the same count and under the same terms, the result for `CC(C=O)Cc1ccc(C(C)(C)C)cc1` (stereo not given) reads “inactive”; that for `CC(C)(CO)CO`, “inactive”.

`COC(=O)/C=C\C(=O)OC`: the Potency result was “inactive”. For the compound `CCCOC(=O)NCCCN(C)C`, the Potency entry was “inactive”. Same read-out and setting: with `CC/C(C)=N/O` the entry was “inactive”; with `CCCCCCCCO`, “inactive”. Take `O=C(O)C1=NN(c2ccc(S(=O)(=O)O)cc2)C(=O)C1`: the Potency result is “inactive”. Still for that read-out and setting: with `Cc1ccc(Cl)cc1` the entry was “inactive”.

For the compound `COc1ccc(N)c(OC)c1`, the “activity change, negative = cytotoxicity” value was 2.55% [at 42.5 µM] (inactive). Same read-out and setting: with `CCCCCCC(=O)O` the figure was 2.07% (inactive).

With `C=CC(=O)NCOCCCC`, the Potency entry was “inactive”.

`CC(O)CNCC(C)O` (stereo not given): the Potency result was “inactive”.

Turning to `Brc1ccc(Oc2ccc(Br)cc2)cc1`, the Potency result is “inactive”. In the case of `COCN(COC)c1nc(N(COC)COC)nc(N(COC)COC)n1`, the Potency entry was “inactive”. On the same count and under the same terms, with `NC1CCCCC1N` (stereo not given) the entry was “inactive”; with `OC1CCCCC1`, “inactive”. Regarding `Cc1cc(C)c(O)c(C)c1`, the “activity change, negative = cytotoxicity” value is 3.17% (inactive).

On to `Cc1ccc(C(C)C)cc1`, for which the Potency entry was “inactive”. The same measure, in the same setting: the result for `Cc1cccc(C)c1[N+](=O)[O-]` reads “inactive”; that for `CO[Si](CCCNCCN)(OC)OC`, 31.6 µM (active) and inactive. Same read-out and setting: with `O=C(O)Cc1c[nH]c2ccccc12` the entry was “inactive”; with `O=C1O[C@H]([C@H](O)CO)C(O)=C1O`, “inactive”; with `CC1=CC(=O)CC(C)(C)C1`, “inactive”.

Consider `O=C(Cl)c1ccc(C(=O)Cl)cc1`, for which the Potency result was “inactive”. For the compound `CCc1cccc(O)c1`, the Potency entry was “inactive”.

With `Cc1cc(CC(=O)O)n(C)c1C(=O)c1ccc(Cl)cc1`, the Potency result is “inactive”.
